Source: the supplement of paper PMC9433436
± gives the standard deviation of the averaged measurements. The full ranking holds about 4,100 sequences; the median of “relative kcat/Km (krel) vs genomic leader AAAGAU” is about 1.7, and the highest 2% start at about 6.5. Shown is part of a subset that was picked to be rich in the highest values.

Target: T1, E. coli RNase P holoenzyme (M1 P RNA + rnpA protein) (UniProt P0A7Y8)
T1 sequence: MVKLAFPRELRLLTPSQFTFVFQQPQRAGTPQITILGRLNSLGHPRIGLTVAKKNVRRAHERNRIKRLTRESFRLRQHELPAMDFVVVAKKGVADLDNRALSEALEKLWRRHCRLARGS
Assay: relative kcat/Km (krel) vs genomic leader AAAGAU (relative (reference leader = 1)); higher = faster RNase P cleavage
Description: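 HTS-Kin: a pool of ptRNA-Met (21C construct) with all 4096 combinations of 5' leader nucleotides N(-6) to N(-1) was processed in vitro by E. coli RNase P (P RNA + rnpA/C5 protein) under multiple-turnover conditions at 37 C, pH 8, 17.5 mM MgCl2. Residual substrate was Illumina-sequenced at several fractions reacted, and relative kcat/Km (krel) was computed by internal competition kinetics, calibrated to the genomic leader (AAAGAU = 1). The listed hexamer is the varied N(-6)..N(-1) leader (DNA letters), and it sits between a fixed 5' stem-loop flank (GCAUGCACGAAAGUGCGUGCUAUGAA) and the mature tRNA-Met starting GGCUACGUAGCUCAGUUGG. Two technical replicates are averaged.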

[1] = fraction of substrate reacted: ~9-10% (9.79% repeat 1, 9.1% repeat 2)
[2] = fraction of substrate reacted: ~13-16% (15.68% repeat 1, 13.17% repeat 2)
[3] = fraction of substrate reacted: ~26-29% (28.66% repeat 1, 26.4% repeat 2)

Sequence | relative kcat/Km [1] | relative kcat/Km [2] | relative kcat/Km [3]
TGCTCC | 2.19 ± 0.87 | 2.31 ± 0.43 | 2.87 ± 0.78
TTAGAT | 1.88 ± 0.57 | 2.14 ± 0.17 | 2.8 ± 1.2
GCCCGG | 0.406 ± 0.099 |  | 0.437 ± 0.31
ACCGAA | 3.81 ± 1.6 | 4.31 ± 1 | 6.81 ± 3
CTTCCC | 1.37 ± 0.18 | 1.5 ± 1.2 | 1.93 ± 0.53
GTATAA | 3.41 ± 1.2 | 4.18 ± 0.35 | 5.6 ± 2
ATCACA | 2.67 ± 1 | 3.8 ± 0.55 | 5.18 ± 1.5
GCATGA | 1.91 ± 0.28 | 1.07 ± 0.63 | 2.21 ± 0.69
TTCTTC | 4.65 ± 1.6 | 5.94 ± 0.85 | 7.95 ± 3.2
GAACAG |  | 0.667 ± 0.64 | 1.66 ± 0.19
TTCCAG | 2.51 ± 1.5 | 3.27 ± 0.64 | 5.49 ± 1.9
CGTTTA | 2.35 ± 0.28 | 3.11 ± 0.48 | 4.14 ± 1.4
GGATAA | 1.77 ± 0.4 | 2.37 ± 0.4 | 2.82 ± 1.2
GTCTCA | 3.83 ± 1.2 | 5.79 ± 0.43 | 7.71 ± 2.8
CTAGTA | 1.32 ± 0.52 | 0.841 ± 0.56 | 1.69 ± 0.87
AGCTAA | 3.22 ± 1.8 | 3.61 ± 1 | 5.8 ± 3
TGGAGT |  |  | 1.17 ± 1.1
CTGCGG |  | 0.228 ± 0.042 | 0.674 ± 0.39
GTCGAG | 2.05 ± 1.5 | 2.123 ± 0.001 | 4.03 ± 1.6
TTTTTA | 3.12 ± 2.4 | 2.58 ± 0.21 | 3.44 ± 0.81
CTCTTC | 3.63 ± 0.69 | 4.38 ± 0.62 | 6.47 ± 2.3
GTTTAT | 3.69 ± 0.5 | 5.18 ± 1.8 | 8 ± 3.7
CCTGGT |  |  | 2.47 ± 0.83
ACCGTA | 2.19 ± 0.39 | 2.54 ± 0.21 | 4.07 ± 1.4
CTCCGT |  | 1.79 ± 1.2 | 2.01 ± 1.7
CTACAC | 2.87 ± 1.7 | 3 ± 0.59 | 4.74 ± 1.4

Sequence | relative kcat/Km [1] | relative kcat/Km [2] | relative kcat/Km [3]
TACAGC | 3.82 ± 2 | 4.94 ± 0.45 | 6.84 ± 2.6
CACTAG | 2.94 ± 2.4 | 3.2 ± 0.63 | 5.04 ± 0.72
TGTCAG |  | 1.4 ± 0.17 | 3.3 ± 0.62
CTCAAG | 2.69 ± 2 | 2.93 ± 1.3 | 4.67 ± 1.1
GTCATG |  | 1.48 ± 0.37 | 3.5 ± 0.91
GTCTTC | 4.4 ± 1.6 | 5.61 ± 1.7 | 8.18 ± 3.4
AAAAGC |  |  | 0.981 ± 0.48
CTAATT | 2.55 ± 1 | 1.92 ± 0.32 | 2.36 ± 0.52
ATAAGA | 1.69 ± 0.23 | 2.23 ± 0.39 | 3.63 ± 1.3
GCTTAA | 1.72 ± 1 | 2.36 ± 0.11 | 3.64 ± 0.66
CTCTAC | 4.76 ± 1.6 | 6.63 ± 1.3 | 8.97 ± 3.6
GTCCGA | 3.87 ± 0.72 | 5.56 ± 1 | 8.22 ± 3.4
TCACAC | 3.8 ± 1.1 | 4.7 ± 1.1 | 5.86 ± 2
AACTGT | 0.625 ± 0.14 | 0.97 ± 0.59 | 0.608 ± 0.51
GGGGAT |  |  | 1.93 ± 1.9
ATCCTT | 3.24 ± 1.5 | 4.36 ± 0.24 | 5.37 ± 2.3
GTCGCT | 2.09 ± 1.2 | 2.03 ± 0.41 | 3.35 ± 1
GTCTGG |  | 0.567 ± 0.54 | 0.916 ± 0.067
GTGTAC | 1.78 ± 0.16 | 2.012 ± 0.0038 | 3.45 ± 1
CTATAA | 3.33 ± 1.3 | 3.72 ± 0.51 | 4.92 ± 1.3
ATTTAG |  | 2.526 ± 0.01 | 3.82 ± 0.68
CTAGAC | 1.95 ± 0.33 | 3.27 ± 0.96 | 4.19 ± 2.1
TCCATG |  | 1.42 ± 0.26 | 3.46 ± 0.3
CCCTCT | 2.96 ± 0.6 | 3.23 ± 0.81 | 3.9 ± 0.73
CCGGTA | 1.49 ± 0.78 | 1.25 ± 0.69 | 
CACCGA | 3.39 ± 1.4 | 3.9 ± 0.93 | 6.22 ± 2.1

Sequence | relative kcat/Km [1] | relative kcat/Km [2] | relative kcat/Km [3]
TGCTAT | 2.93 ± 0.94 | 2.69 ± 0.56 | 3.79 ± 1.5
ACCATA | 2.8 ± 1.8 | 2.2 ± 0.51 | 3.64 ± 0.82
ATCTAT | 3.93 ± 1.4 | 5.38 ± 1 | 7.98 ± 3.7
TTGCTA | 2.11 ± 1.3 | 1.43 ± 0.11 | 2.24 ± 0.7
CCTTAC | 3.84 ± 2.1 | 4.83 ± 0.16 | 5.67 ± 1.9
ACATCT | 2.62 ± 1.1 | 3.25 ± 0.78 | 4.12 ± 1.9
ACGAAA | 1.79 ± 0.39 | 1.66 ± 0.37 | 2.72 ± 1.1
ATCGCC | 4.35 ± 0.56 | 5.34 ± 2 | 7.69 ± 3
CCTTTC | 2.13 ± 0.9 | 2.39 ± 0.27 | 3.08 ± 0.83
ATCAGG | 0.528 ± 0.016 |  | 1.41 ± 0.062
CACGCA | 2.14 ± 0.48 | 3.31 ± 1.5 | 4.91 ± 1.6
GAATTA | 1.25 ± 0.15 | 1.82 ± 0.37 | 2.25 ± 0.75
AAATTC | 2.35 ± 1.4 | 1.98 ± 0.19 | 2.34 ± 0.6
TACGAC | 3.699 ± 0.0078 | 5.54 ± 1.6 | 7.61 ± 3.2
GGGATG | 0.585 ± 0.41 |  | 0.779 ± 0.15
TTCCCA | 2.74 ± 1.8 | 4.27 ± 0.3 | 4.97 ± 1.5
CACTTC | 2.93 ± 0.5 | 3.69 ± 0.85 | 5.44 ± 2.2
TTCTCT | 4.43 ± 1.1 | 6.17 ± 1.4 | 8.57 ± 3.4
ATCAAT | 3.19 ± 0.91 | 4.2 ± 0.86 | 6.65 ± 3.1
TCCATC | 3.7 ± 1.8 | 3.95 ± 0.47 | 6.33 ± 2.3
CTATAC | 3.79 ± 0.8 | 3.82 ± 0.28 | 5.86 ± 1.7
TTCGAG |  | 1.96 ± 0.07 | 4.8 ± 1
ACCTAC | 3.44 ± 1.2 | 4.53 ± 0.77 | 5.77 ± 2.1
AAAATC | 2.07 ± 0.94 | 1.14 ± 0.28 | 1.37 ± 0.15
TACTCC | 3.23 ± 0.81 | 5.06 ± 1 | 6.63 ± 2.8
AATACA | 1.91 ± 0.78 | 1.7 ± 0.041 | 2.02 ± 0.66

Sequence | relative kcat/Km [1] | relative kcat/Km [2] | relative kcat/Km [3]
TGGAAA | 1.63 ± 1.1 | 0.838 ± 0.78 | 1.61 ± 0.29
CACAAA | 3.35 ± 0.11 | 4.93 ± 1.2 | 6.59 ± 2.9
CTTCAA | 3.2 ± 2.3 | 3.11 ± 0.12 | 3.96 ± 1.1
TTCTAG | 4.08 ± 2.6 | 4.58 ± 0.56 | 7.01 ± 3.1
TTCATT | 4.9 ± 1.8 | 6.77 ± 1.4 | 9.68 ± 4.2
GACGTA | 2.41 ± 1.4 | 2.86 ± 0.42 | 3.54 ± 1.3
CATTAT | 4.62 ± 1.6 | 6.32 ± 1.1 | 8.59 ± 3.6
TGATTA | 2.2 ± 0.59 | 2.91 ± 0.12 | 3.73 ± 1.7
GGTAGG |  |  | 1.74 ± 0.56
GCCATC | 2.88 ± 0.72 | 3.43 ± 1.3 | 4.62 ± 1.3
CTCAGT | 1.02 ± 0.51 | 1.91 ± 1.4 | 2.13 ± 1.4
GACACG |  | 1.39 ± 0.034 | 2.6 ± 0.37
GCTAGA | 1.329 ± 0.007 | 1.71 ± 0.21 | 2.45 ± 0.62
TCCTGT |  |  | 2.18 ± 1.6
CGCCGC | 2.62 ± 0.84 | 3.479 ± 0.016 | 4.99 ± 2
TCTCAT | 3.52 ± 0.79 | 4.87 ± 1.2 | 6.39 ± 2.9
GGCTTT | 2.05 ± 0.44 | 1.76 ± 0.074 | 2.15 ± 0.52
GACTTC | 3.65 ± 0.53 | 4.38 ± 2.1 | 6.22 ± 3.3
AGCTTT | 2.79 ± 1.2 | 2.71 ± 0.49 | 4.09 ± 1.6
CCAGAC | 2.22 ± 0.29 | 2.1 ± 1.1 | 3.22 ± 0.77
TCCCTA | 3.22 ± 1.7 | 3.63 ± 0.34 | 4.34 ± 1.6
TTTTCC | 2.77 ± 1.4 | 2.75 ± 0.3 | 3.22 ± 0.98
ATTTAC | 4.31 ± 1.7 | 4.75 ± 0.58 | 6.43 ± 2.2
GTTAAG |  | 1.6 ± 0.16 | 2.65 ± 0.77
AATTAC | 3.5 ± 1.7 | 3.97 ± 0.31 | 5.32 ± 1.9
